Source: PubChem BioAssay (EPA / NIEHS)
Inconclusive results are not listed. Where a structure was tested more than once in an assay, its records may differ in their call. The source made the active and inactive calls. The calls were made as follows, unless noted: active = hit-call score of the fitted dose curve at least 0.9, where 1 is the maximum; inactive = score below 0.9.

What was measured:
[1] = target: Retinoic acid receptor RXR-alpha (Homo sapiens) (UniProt P19793); test: ATG_RXRa_TRANS: Attagene TRANS-FACTORIAL HepG2 Assay for human Retinoid X Receptor alpha (RXRa) (AID 2283012; active = hit-call score of the fitted dose curve at least 0.9, where 1 is the maximum)
Procedure, shortened: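 Transient transfection of human HepG2 with multiple GAL4-UAS reporter constructs; 24 h compound exposure; total RNA isolated, reverse-transcribed, PCR-amplified, 6-FAM labelled, HpaI-cut, resolved by capillary electrophoresis. Positive-direction fit versus DMSO.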

[2] = target: human Thyroid Receptor alpha (THRa1), THRA (gene 7067) (UniProt P10827); test: ATG_THRa1_TRANS: Attagene TRANS-FACTORIAL HepG2 Assay for human Thyroid Receptor alpha (THRa1) (AID 2283014; active = hit-call score of the fitted dose curve at least 0.9, where 1 is the maximum)
Procedure, shortened: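 Reporter transcript induction, read by capillary electrophoresis of 6-FAM-labelled RT-PCR products, reflects activity of a transfected THRa1-Gal4 fusion in HepG2 liver cells. Cells were dosed for 24 h; activity was fitted in the positive direction against DMSO.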

[3] = read-out: E-selectin (Homo sapiens) (UniProt P16581); test: BSK_3C_Eselectin: BioMAP Diversity Plus: 3C Assay for Eselectin Biomarker Activity (AID 2283015); conditions: primary human endothelial cells (HUVEC); actives raise or lower the signal;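 also: cell surface E-selectin protein quantified by ELISA 24 h after dosing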
Procedure, shortened: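 ELISA read-out of E-selectin on endothelial monolayers after 24 h chemical treatment. Human umbilical vein primary cells served as the system, with DMSO defining baseline activity for bidirectional fitting.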

[4] = read-out: Interleukin-1 alpha (IL1a), IL1A (gene 3552); test: BSK_BE3C_IL1a: BioMAP Diversity Plus: BE3C Assay for Interleukin-1 alpha (IL1a) Biomarker Activity (AID 2283016); conditions: primary human bronchial epithelial cells; actives raise or lower the signal
Procedure, shortened: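 BE3C primary human bronchial epithelium; cpd 24 h; IL-1a by ELISA; bidirectional fit vs DMSO; parallel SRB (0.1% SRB, 10% TCA fix, 560 nm) for cytotoxicity.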

[5] = read-out: Monocyte Chemoattractant Protein-1 (MCP1), CCL2 (gene 6347); test: BSK_3C_MCP1: BioMAP Diversity Plus: 3C Assay for Monocyte Chemoattractant Protein-1 (MCP1) Biomarker Activity (AID 2283017); conditions: primary human endothelial cells (HUVEC); actives raise or lower the signal
Procedure, shortened: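 ELISA read-out of MCP-1 from human umbilical vein endothelial cell cultures harvested 24 h post-dosing. Gain or loss of signal was fitted relative to DMSO.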

[6] = read-out: Monocyte Chemoattractant Protein-1 (MCP1), CCL2 (gene 6347); test: BSK_4H_MCP1: BioMAP Diversity Plus: 4H Assay for Monocyte Chemoattractant Protein-1 (MCP1) Biomarker Activity (AID 2283018); conditions: primary human endothelial cells (HUVEC); actives raise or lower the signal
Procedure, shortened: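 ELISA read-out of MCP-1 from human vascular endothelial primary cells taken at 24 hours after compound exposure. Activity was fitted in both directions relative to DMSO, which served as negative control.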

[7] = read-out: Human Leukocyte Antigen - DR isotype (HLADR), HLA-DRA (gene 3122); test: BSK_3C_HLADR: BioMAP Diversity Plus: 3C Assay for Human Leukocyte Antigen - DR isotype (HLADR) Biomarker Activity (AID 2283019); conditions: primary human endothelial cells (HUVEC); actives raise or lower the signal;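 also: ELISA of cell-surface HLA-DR on HUVEC 24 h after dosing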
Procedure, shortened: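 ELISA readout of surface HLA-DR on human umbilical vein endothelium, taken 24 h after chemical treatment. Gain- and loss-of-signal were both fitted relative to DMSO.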

[8] = read-out: Interleukin-8 (IL8), CXCL8 (gene 3576); test: BSK_3C_IL8: BioMAP Diversity Plus: 3C Assay for Interleukin-8 (IL8) Biomarker Activity (AID 2283020); conditions: primary human endothelial cells (HUVEC); actives raise or lower the signal
Procedure, shortened: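 ELISA read-out of IL-8 from human umbilical vein endothelium, measured 24 h after chemical dosing. Activity is expressed relative to DMSO negative control, with both increases and decreases fitted.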

[9] = read-out: Monokine induced gamma interferon (MIG), CXCL9 (gene 4283); test: BSK_3C_MIG: BioMAP Diversity Plus: 3C Assay for Monokine induced gamma interferon (MIG) Biomarker Activity (AID 2283021); conditions: primary human endothelial cells (HUVEC); actives raise or lower the signal
Procedure, shortened: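 Read-out is ELISA detection of MIG on human umbilical vein endothelial cells, taken 24 h after dosing. Gain or loss of signal was scored relative to DMSO controls using bidirectional curve fitting.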

[10] = BSK_3C_SRB: Viability Assessment in the BioMAP Diversity Plus: 3C Assay (AID 2283023); conditions: primary human endothelial cells (HUVEC);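 also: fitted both ways against DMSO so a hit may be signal rise or drop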
Procedure, shortened: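 Absorbance at 560 nm of sulforhodamine B-stained (0.1%) total protein served as a cytotoxicity readout in human umbilical vein endothelial cells, 24 h after chemical treatment. Signal was fitted bidirectionally relative to DMSO.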

[11] = read-out: Matrix Metallopeptidase 1 (MMP1), MMP1 (gene 4312); test: BSK_BE3C_MMP1: BioMAP Diversity Plus: BE3C Assay for Matrix Metallopeptidase 1 (MMP1) Biomarker Activity (AID 2283024); conditions: primary human bronchial epithelial cells; actives raise or lower the signal
Procedure, shortened: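 Human bronchial epithelial cells (BE3C system) exposed to compound for 24 h; MMP1 then quantified by ELISA. Activity was fitted in both directions relative to DMSO.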

[12] = read-out: Pselectin, SELP (gene 6403); test: BSK_4H_Pselectin: BioMAP Diversity Plus: 4H Assay for Pselectin Biomarker Activity (AID 2283026); conditions: primary human endothelial cells (HUVEC); actives raise or lower the signal
Procedure, shortened: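 ELISA read-out of P-selectin on human umbilical vein endothelium after 24 h of dosing. Values derive from bidirectional fitting relative to DMSO. Parallel SRB protein staining flagged overt cytotoxicity.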

[13] = BSK_4H_SRB: Viability Assessment in the BioMAP Diversity Plus: 4H Assay (AID 2283027); conditions: primary human endothelial cells (HUVEC);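 also: cells exposed to compound for 24 h before staining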
Procedure, shortened: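 Human umbilical vein endothelial cells, 24 h after chemical dosing; total protein measured by 0.1% sulforhodamine B staining after 10% TCA fixation, read at 560 nm. Bidirectional fitting against DMSO.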

[14] = BSK_BE3C_SRB: Viability Assessment in the BioMAP Diversity Plus: BE3C Assay (AID 2283028); conditions: primary human bronchial epithelial cells
Procedure, shortened: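 Cells (human bronchial epithelial, primary) are treated with chemicals, and after 24 h the parallel cultures are fixed in 10% TCA. These are then stained with 0.1% SRB and read at 560 nm. Gain or loss of signal is fitted relative to DMSO.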

[15] = read-out: Thrombomodulin, THBD (gene 7056); test: BSK_3C_Thrombomodulin: BioMAP Diversity Plus: 3C Assay for Thrombomodulin Biomarker Activity (AID 2283029); conditions: primary human endothelial cells (HUVEC); actives raise or lower the signal
Procedure, shortened: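 Read-out is ELISA of thrombomodulin on human umbilical vein endothelium 24 h after chemical dosing. Gain or loss of signal is scored relative to DMSO. Overt cytotoxicity is checked in parallel cultures by sulforhodamine B staining.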

[16] = read-out: Urokinase-type plasminogen activator receptor (uPAR), PLAUR (gene 5329); test: BSK_4H_uPAR: BioMAP Diversity Plus: 4H Assay for Urokinase-type plasminogen activator receptor (uPAR) Biomarker Activity (AID 2283030); conditions: primary human endothelial cells (HUVEC); actives raise or lower the signal
Procedure, shortened: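 Cell-surface uPAR ELISA signal, measured 24 h after dosing human umbilical vein endothelial cells, was analyzed with bidirectional fitting relative to DMSO. Parallel SRB staining of total protein tracked overt cytotoxicity.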

[17] = read-out: Vascular endothelial growth factor receptor 2 (Homo sapiens) (UniProt P35968); test: BSK_4H_VEGFRII: BioMAP Diversity Plus: 4H Assay for Vascular endothelial growth factor receptor 2 (VEGFR2) Biomarker Activity (AID 2283031); conditions: primary human endothelial cells (HUVEC); actives raise or lower the signal
Procedure, shortened: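 ELISA read-out of VEGFRII in primary human umbilical vein endothelium, taken 24 h after chemical treatment. Responses are expressed relative to DMSO, with bidirectional fitting.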

[18] = target: human Vitamin D Receptor (VDR), VDR (gene 7421) (UniProt P11473); test: ATG_VDR_TRANS: Attagene TRANS-FACTORIAL HepG2 Assay for human Vitamin D Receptor (VDR) (AID 2283022; active = hit-call score of the fitted dose curve at least 0.9, where 1 is the maximum)
Procedure, shortened: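 Steps: transfect HepG2 with GAL4-UAS-driven reporter constructs; dose compounds 24 h; isolate RNA, reverse-transcribe, PCR-amplify with 6-FAM-labelled primer extension and HpaI digestion; quantify fragments by capillary electrophoresis relative to DMSO.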

[19] = target: human Retinoid X Receptor beta (RXRb), RXRB (gene 6257) (UniProt P28702); test: ATG_RXRb_TRANS: Attagene TRANS-FACTORIAL HepG2 Assay for human Retinoid X Receptor beta (RXRb) (AID 2283013; active = hit-call score of the fitted dose curve at least 0.9, where 1 is the maximum)
Procedure, shortened: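 Transfect HepG2 with GAL4-UAS multi-reporter constructs (chimeric NR-Gal4, TRANS format); dose compound 24 h; isolate RNA, RT-PCR, FAM primer extension, HpaI digest; quantify by capillary electrophoresis; positive direction vs DMSO.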

Measured: AC50

Sequence of E-selectin (Homo sapiens) (P16581 whole entry, looked up): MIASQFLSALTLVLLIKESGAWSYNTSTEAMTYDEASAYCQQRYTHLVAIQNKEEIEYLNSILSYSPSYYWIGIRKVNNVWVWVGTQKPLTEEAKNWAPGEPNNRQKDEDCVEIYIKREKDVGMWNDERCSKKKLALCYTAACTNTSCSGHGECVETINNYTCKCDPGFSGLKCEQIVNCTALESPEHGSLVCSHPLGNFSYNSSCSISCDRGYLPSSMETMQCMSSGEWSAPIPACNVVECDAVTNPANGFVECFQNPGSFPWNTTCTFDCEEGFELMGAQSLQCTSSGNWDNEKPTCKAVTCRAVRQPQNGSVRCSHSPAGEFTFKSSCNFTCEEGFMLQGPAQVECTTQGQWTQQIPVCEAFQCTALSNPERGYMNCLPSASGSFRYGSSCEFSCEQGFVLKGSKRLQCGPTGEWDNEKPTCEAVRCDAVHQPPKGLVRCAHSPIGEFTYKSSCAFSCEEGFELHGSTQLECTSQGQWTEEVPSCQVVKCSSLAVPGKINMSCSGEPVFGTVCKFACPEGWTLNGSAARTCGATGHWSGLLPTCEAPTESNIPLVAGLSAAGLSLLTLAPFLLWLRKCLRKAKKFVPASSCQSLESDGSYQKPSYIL
Sequence of human Retinoid X Receptor beta (RXRb), RXRB (gene 6257) (P28702 whole entry, looked up, the tested form may be a part): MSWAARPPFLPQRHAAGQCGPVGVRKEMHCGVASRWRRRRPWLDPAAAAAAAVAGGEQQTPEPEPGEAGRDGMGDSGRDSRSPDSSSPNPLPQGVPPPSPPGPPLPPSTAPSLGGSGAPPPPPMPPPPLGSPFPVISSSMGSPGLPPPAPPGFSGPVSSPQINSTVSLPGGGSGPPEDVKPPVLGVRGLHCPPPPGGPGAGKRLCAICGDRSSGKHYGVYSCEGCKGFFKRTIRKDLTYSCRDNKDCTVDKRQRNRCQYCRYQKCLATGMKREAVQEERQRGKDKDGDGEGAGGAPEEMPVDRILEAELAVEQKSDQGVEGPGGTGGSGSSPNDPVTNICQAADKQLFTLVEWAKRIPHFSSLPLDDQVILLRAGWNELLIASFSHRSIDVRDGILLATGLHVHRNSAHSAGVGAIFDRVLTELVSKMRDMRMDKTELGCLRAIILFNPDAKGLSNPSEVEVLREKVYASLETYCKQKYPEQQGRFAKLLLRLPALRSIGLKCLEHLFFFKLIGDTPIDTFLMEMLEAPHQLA
Sequence of human Vitamin D Receptor (VDR), VDR (gene 7421) (P11473 whole entry, looked up, the tested form may be a part): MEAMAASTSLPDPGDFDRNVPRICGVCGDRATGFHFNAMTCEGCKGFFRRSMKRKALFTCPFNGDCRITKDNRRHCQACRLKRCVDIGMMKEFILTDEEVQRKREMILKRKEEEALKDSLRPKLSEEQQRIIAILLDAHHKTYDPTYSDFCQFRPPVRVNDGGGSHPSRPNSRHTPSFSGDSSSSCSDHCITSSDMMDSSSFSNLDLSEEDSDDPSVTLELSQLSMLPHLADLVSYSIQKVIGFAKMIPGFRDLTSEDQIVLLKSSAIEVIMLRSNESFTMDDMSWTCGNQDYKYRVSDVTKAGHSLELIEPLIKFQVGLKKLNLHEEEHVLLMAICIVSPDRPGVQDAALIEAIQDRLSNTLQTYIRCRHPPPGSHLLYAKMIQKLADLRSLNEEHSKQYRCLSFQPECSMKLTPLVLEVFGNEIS
Sequence of Retinoic acid receptor RXR-alpha (Homo sapiens) (P19793 whole entry, looked up, the tested form may be a part): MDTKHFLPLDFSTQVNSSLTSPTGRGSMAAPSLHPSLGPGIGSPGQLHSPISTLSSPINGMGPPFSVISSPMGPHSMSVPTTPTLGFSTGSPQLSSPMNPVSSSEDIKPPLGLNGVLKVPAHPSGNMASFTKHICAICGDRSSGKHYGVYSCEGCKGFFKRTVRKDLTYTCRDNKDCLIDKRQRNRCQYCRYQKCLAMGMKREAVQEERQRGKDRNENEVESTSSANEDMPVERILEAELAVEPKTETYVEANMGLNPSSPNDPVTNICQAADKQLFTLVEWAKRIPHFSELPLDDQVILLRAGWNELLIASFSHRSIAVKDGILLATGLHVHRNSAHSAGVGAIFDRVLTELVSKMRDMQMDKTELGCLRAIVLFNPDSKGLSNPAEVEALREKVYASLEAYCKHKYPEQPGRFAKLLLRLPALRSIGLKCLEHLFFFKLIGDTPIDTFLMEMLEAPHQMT
Sequence of human Thyroid Receptor alpha (THRa1), THRA (gene 7067) (P10827 whole entry, looked up, the tested form may be a part): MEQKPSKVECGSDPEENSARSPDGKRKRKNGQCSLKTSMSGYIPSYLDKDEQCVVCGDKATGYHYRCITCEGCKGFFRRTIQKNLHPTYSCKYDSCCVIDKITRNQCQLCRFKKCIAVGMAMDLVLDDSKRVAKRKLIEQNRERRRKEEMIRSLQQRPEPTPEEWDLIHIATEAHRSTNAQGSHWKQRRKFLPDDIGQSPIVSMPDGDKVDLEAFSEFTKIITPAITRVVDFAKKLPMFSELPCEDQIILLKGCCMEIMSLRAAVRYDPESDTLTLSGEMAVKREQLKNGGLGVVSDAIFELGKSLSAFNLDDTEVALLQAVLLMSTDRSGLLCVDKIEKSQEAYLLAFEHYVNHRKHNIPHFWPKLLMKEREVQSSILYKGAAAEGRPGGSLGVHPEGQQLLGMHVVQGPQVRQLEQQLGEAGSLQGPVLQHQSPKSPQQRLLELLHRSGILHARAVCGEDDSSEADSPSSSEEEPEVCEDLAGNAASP

O=P(O)(O)CCC(F)(F)C(F)(F)C(F)(F)C(F)(F)C(F)(F)C(F)(F)F
active: [11] 40 µM | [15] 22.7 µM
inactive: [1] | [2] | [3] | [4] | [5] | [6] | [7] | [8] | [9] | [10] | [11] | [12] | [13] | [14] | [15] | [16] | [17]

Oc1ccc(Cc2ccccc2O)cc1
not listed: [19]
inactive: all other assays above

C=CCOCC(CO)(CO)CO
inactive: [1] | [19] | [18]

CCCCCC(C)OC(=O)COc1ccc(Cl)c2cccnc12 (stereo not given)
inactive: [1] | [19] | [18]

CN(CCO)S(=O)(=O)C(F)(F)C(F)(F)C(F)(F)C(F)(F)C(F)(F)C(F)(F)C(F)(F)C(F)(F)F
active: [11] 1.63 µM | [12] 0.243 µM
inactive: [1] | [2] | [3] | [4] | [5] | [6] | [7] | [8] | [9] | [10] | [11] | [12] | [13] | [14] | [15] | [16] | [17]

O=S(=O)(O)c1ccccc1
inactive: [1] | [19] | [18]

CCC(=O)C=Cc1ccc(OC)cc1
inactive: [1] | [2]

CC(O)COc1ccccc1 (stereo not given)
inactive: [1] | [2]

O=C(O)C(=O)O
inactive: [1] | [19] | [18]

CC(C)(C)c1ccc(CCC=O)cc1
active: [19] 41.2 µM
inactive: [1] | [18]

CC(=O)Nc1ccc(S(N)(=O)=O)cc1
inactive: [1] | [19] | [18]

CCc1cccc(CC)c1N(COC)C(=O)CS(=O)(=O)O
inactive: [1] | [2]
